In the supplement of paper PMC11732987, “Enantioselective OTUD7B fragment discovery through chemoproteomics screening and high-throughput optimisation” (Communications Chemistry, 2025):

Tests used:
Assay in all cases: log2 ratio of Biotin-Ahx-Ub-VS probe labelling (fragment/DMSO); higher = less target engagement (more negative = stronger competition), active = hit call of the paper (q ≤ 0.05, log2 ratio ≤ -1)
Details in all cases: compound concentration: 200 uM; treatment time: 3 h
USP34 = USP34 (UniProt Q70CQ2)
How it was run: (§1)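 Global-median-normalised Spectronaut label-free quantities were compared by unpaired t-test, and values are average log2 ratios of fragment over vehicle. Only proteins with ≥2 unique peptides were used. HEK293T lysate (495 µg per sample) was treated in triplicate with fragment at 200 µM or vehicle for 3 h and then with Biotin-Ahx-Ub-VS at 0.5 µM final for 1 h. Labelled DUBs were then NeutrAvidin-enriched, digested with LysC and trypsin, and run by diaPASEF LC-MS/MS.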

USP36 = molecular target: T1, USP36 (UniProt Q9P275)
T1 sequence (whole entry): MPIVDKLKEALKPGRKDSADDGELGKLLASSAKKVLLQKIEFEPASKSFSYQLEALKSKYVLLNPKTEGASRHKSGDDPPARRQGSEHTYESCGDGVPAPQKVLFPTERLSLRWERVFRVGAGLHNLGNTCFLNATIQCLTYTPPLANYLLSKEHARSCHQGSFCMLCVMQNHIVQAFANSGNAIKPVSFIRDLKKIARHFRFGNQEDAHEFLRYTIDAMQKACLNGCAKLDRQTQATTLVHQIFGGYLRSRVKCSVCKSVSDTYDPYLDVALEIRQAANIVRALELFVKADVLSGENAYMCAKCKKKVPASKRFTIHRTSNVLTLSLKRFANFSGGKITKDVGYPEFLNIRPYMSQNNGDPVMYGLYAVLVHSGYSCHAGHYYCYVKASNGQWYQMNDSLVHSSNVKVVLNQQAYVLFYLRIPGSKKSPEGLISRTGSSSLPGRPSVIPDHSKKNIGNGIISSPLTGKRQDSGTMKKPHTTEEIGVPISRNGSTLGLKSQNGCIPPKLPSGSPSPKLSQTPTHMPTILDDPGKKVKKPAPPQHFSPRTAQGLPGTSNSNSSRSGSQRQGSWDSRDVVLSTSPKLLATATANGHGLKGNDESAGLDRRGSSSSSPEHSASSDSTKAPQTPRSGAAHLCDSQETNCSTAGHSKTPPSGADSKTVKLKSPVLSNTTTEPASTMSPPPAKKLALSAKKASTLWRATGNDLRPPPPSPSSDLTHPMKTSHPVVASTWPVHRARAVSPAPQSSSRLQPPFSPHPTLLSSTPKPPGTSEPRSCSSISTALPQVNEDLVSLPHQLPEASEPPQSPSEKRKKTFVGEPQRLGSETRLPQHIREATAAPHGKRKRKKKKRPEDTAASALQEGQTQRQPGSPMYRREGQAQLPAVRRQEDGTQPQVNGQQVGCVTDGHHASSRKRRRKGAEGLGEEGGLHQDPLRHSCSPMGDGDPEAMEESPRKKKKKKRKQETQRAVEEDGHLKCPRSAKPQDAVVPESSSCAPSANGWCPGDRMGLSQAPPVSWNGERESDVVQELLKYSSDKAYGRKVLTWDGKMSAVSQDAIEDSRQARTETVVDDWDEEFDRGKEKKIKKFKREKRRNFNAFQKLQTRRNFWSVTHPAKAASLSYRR
How it was run: as §1

USP38 = molecular target: T2, USP38 (UniProt Q8NB14)
T2 sequence (whole entry): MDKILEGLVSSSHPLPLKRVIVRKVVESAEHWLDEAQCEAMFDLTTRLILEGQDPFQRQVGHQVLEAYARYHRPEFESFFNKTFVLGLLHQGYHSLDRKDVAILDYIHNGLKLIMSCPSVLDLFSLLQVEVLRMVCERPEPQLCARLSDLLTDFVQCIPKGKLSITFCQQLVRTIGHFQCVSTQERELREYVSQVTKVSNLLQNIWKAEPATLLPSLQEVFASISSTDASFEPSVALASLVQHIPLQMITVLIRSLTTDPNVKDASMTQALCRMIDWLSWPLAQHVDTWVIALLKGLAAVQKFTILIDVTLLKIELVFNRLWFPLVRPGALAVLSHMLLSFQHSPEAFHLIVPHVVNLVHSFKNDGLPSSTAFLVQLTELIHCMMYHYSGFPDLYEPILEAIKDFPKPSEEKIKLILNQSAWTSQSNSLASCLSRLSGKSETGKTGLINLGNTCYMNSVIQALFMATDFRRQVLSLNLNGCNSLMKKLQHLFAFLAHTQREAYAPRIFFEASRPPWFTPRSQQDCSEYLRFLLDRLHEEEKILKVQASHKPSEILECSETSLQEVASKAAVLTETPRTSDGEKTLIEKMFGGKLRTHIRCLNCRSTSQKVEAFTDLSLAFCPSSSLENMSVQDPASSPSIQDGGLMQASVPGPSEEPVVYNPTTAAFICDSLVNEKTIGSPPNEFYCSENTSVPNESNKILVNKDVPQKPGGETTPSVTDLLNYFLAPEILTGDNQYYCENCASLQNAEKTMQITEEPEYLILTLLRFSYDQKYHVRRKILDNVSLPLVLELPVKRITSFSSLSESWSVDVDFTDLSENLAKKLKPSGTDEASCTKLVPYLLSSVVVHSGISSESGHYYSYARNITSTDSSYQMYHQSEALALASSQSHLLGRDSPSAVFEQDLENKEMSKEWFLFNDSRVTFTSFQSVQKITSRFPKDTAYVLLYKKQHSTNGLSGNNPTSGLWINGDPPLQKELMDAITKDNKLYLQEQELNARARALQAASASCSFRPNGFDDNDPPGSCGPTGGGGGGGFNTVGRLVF
How it was run: as §1

USP39 = molecular target: T3, USP39 (UniProt Q53GS9)
T3 sequence (whole entry): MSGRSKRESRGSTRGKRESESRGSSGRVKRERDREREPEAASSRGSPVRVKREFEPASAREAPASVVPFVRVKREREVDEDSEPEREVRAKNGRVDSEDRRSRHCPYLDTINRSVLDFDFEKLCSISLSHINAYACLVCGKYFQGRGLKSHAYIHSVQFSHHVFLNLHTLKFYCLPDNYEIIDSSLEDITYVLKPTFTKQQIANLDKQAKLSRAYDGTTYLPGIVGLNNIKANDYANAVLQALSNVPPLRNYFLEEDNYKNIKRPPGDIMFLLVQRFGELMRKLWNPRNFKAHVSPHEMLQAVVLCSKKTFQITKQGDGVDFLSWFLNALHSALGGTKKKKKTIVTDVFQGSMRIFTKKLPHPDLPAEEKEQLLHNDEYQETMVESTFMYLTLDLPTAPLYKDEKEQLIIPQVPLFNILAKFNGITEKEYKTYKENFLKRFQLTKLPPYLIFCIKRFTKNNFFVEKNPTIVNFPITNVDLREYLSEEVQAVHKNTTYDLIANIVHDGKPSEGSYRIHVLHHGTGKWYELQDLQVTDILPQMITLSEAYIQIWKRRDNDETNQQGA
How it was run: as §1

USP4 = molecular target: T4, USP4 (UniProt Q13107)
T4 sequence (whole entry): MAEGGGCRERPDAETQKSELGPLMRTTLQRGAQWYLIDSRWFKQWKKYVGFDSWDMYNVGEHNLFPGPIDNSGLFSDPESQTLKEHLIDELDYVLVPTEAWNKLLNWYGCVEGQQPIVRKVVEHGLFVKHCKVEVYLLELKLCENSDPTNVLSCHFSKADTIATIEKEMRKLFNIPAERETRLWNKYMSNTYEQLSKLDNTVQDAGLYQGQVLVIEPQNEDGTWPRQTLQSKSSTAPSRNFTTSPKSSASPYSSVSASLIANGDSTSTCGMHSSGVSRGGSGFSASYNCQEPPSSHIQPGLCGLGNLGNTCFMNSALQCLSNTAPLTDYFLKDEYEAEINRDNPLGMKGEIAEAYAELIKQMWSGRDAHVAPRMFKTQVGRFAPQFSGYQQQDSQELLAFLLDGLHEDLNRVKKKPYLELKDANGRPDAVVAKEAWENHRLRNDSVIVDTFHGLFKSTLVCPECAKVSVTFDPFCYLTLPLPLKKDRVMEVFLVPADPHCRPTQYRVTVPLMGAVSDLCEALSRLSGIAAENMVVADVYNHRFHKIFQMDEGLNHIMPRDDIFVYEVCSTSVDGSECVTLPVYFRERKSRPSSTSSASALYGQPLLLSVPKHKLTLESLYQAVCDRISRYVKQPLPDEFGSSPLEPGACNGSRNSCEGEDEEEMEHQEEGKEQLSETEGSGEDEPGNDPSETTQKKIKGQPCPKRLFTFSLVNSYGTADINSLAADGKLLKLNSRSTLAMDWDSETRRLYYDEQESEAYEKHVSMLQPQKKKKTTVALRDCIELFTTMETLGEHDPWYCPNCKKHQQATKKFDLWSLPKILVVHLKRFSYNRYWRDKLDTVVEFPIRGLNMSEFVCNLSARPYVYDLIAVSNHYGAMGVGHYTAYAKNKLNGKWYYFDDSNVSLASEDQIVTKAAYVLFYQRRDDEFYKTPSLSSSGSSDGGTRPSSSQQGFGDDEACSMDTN
How it was run: as §1

Measured: log2 ratio of Biotin-Ahx-Ub-VS probe labelling

USP34, sequence (Q70CQ2 whole entry, the tested form may be a part): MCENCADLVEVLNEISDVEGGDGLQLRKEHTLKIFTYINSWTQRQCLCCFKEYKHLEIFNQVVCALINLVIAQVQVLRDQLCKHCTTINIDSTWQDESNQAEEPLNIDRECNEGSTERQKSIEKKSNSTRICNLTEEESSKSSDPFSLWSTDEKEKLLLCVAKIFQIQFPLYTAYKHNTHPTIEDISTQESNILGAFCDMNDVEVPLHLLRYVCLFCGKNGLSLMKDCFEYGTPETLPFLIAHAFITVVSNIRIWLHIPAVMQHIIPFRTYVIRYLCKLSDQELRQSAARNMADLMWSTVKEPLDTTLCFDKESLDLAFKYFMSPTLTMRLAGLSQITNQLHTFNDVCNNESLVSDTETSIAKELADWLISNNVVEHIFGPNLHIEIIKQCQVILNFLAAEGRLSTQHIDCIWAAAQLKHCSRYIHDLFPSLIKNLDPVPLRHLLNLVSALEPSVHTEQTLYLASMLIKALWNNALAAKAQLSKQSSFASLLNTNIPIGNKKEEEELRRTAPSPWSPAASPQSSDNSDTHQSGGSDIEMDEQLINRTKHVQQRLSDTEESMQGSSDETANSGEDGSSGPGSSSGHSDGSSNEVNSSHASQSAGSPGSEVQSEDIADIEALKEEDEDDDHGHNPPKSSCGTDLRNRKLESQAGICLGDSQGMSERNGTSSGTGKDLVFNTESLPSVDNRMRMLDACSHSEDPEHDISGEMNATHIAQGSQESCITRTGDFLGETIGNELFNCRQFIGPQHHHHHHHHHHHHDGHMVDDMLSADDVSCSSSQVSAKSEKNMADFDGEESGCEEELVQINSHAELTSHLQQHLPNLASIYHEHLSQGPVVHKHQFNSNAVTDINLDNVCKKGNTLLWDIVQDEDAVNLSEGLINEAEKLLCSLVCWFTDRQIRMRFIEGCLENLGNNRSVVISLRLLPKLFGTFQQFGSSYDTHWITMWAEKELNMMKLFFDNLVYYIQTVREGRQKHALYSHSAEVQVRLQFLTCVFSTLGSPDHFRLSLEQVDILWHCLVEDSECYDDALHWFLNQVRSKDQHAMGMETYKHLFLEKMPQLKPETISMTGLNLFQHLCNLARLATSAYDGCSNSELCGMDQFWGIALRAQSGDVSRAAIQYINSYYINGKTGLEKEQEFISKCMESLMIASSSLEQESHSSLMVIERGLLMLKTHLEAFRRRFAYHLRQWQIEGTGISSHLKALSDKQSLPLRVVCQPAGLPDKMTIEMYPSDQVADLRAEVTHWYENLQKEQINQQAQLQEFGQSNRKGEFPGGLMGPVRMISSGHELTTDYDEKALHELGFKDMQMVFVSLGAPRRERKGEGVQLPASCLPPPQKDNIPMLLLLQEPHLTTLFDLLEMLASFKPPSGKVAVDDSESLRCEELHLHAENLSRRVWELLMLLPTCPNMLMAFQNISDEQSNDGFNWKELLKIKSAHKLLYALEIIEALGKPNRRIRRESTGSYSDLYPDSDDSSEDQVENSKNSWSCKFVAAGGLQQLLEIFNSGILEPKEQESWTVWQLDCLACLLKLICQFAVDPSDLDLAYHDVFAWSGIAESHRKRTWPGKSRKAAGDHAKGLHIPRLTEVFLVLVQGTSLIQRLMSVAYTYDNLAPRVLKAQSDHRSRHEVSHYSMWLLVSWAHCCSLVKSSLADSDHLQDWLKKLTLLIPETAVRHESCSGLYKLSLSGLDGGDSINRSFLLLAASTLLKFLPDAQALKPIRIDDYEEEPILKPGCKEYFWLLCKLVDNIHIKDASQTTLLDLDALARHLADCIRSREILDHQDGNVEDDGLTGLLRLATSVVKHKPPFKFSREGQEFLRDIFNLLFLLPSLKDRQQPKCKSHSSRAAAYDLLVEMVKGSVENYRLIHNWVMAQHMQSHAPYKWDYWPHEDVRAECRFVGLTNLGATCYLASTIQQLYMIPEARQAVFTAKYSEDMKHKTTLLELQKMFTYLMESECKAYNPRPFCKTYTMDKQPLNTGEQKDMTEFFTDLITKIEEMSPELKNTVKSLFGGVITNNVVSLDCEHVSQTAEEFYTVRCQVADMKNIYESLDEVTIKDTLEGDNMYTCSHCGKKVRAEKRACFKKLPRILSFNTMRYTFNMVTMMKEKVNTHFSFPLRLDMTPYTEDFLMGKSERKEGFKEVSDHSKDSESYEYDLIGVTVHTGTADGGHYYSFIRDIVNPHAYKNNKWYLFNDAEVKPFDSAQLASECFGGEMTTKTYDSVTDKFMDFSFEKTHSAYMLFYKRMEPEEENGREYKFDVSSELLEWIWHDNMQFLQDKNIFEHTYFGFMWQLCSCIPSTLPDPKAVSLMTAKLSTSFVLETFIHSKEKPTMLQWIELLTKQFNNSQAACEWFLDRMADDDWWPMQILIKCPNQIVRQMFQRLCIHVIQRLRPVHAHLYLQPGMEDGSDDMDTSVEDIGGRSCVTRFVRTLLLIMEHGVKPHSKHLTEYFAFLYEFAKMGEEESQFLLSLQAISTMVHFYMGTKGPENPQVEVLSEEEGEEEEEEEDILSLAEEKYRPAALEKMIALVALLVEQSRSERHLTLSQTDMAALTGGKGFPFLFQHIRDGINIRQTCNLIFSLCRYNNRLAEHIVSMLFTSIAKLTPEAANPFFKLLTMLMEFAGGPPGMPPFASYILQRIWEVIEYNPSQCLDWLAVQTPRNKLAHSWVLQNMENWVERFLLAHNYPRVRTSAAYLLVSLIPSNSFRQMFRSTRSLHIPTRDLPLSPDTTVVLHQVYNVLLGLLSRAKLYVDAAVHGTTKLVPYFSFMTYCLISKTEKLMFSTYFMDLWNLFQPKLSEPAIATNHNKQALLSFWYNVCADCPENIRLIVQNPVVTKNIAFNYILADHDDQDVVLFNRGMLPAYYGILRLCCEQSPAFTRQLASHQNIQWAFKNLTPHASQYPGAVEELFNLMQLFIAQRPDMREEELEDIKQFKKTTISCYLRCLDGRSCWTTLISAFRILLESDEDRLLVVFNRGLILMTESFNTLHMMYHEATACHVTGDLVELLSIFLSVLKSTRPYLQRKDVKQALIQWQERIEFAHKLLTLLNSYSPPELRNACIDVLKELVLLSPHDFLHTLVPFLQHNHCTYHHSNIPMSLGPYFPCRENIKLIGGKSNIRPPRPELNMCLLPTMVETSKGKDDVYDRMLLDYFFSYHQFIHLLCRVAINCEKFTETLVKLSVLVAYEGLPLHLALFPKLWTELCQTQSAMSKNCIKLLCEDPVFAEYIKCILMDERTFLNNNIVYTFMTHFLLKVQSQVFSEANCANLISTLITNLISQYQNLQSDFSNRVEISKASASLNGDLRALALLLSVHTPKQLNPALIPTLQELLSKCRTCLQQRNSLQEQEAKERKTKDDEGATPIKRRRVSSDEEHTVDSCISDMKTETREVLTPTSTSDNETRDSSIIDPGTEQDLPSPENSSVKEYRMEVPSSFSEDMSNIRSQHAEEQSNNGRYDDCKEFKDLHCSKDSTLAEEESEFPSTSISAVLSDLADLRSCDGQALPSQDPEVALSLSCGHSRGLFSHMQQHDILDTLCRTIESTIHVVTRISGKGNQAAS

COc1cc(Cl)c(C)cc1NC(=O)CCl
inactive: USP34 -0.327 | USP36 -0.122 | USP38 -0.241 | USP39 -0.366 | USP4 -0.423
